# Hits are enriched below; roughly 11% of the tested compounds scored in any of these assays.
# HEK293 tox: kills HEK 293 cells. 6.6% of 94,000 active. Potency, µM (doses to about 115 µM), inactives show at the highest dose activity change, negative = cytotoxicity, hits mostly inhibitors. HEK 293 viability, ATP luminescence (CellTiter-Glo), 48-72 h; also: nearly all actives have a fitted effect of over 60% in size
#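 ATP-coupled CellTiter-Glo luminescence served as viability read-out, recorded 10 min after reagent addition at room temperature. HEK 293 cells, 250 cells/well, had been incubated with pintool-transferred compound for 48 or 72 hr at 37 degree Celsius.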
# hNpr1 antagonist: antagonists of human natriuretic peptide receptor Npr1 | P16066 | HEK293 hNpr1 GloSensor cGMP, ANP-stimulated luminescence | Potency, µM (series often up to 46.3 µM), for inactives: top-dose activity change, negative = inhibition, hits mostly inhibitors | 1.6% of 76,000 active; calls by dose curve; also: nearly all actives have a fitted effect of over 60% in size
#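 HEK293 cells stably expressing human Npr1 and cGMP GloSensor pGS-40F, loaded 2 h with 2% GloSensor reagent, given compound 30 min at room temperature. Luminescence read before and 20 min after 0.1 nM hNppA.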
# Luciferase inh: blocks purified firefly luciferase enzyme activity; purified P. pyralis luciferase, luminescence, biochemical; Potency, µM (series often up to 115 µM), actives largely listed as inhibitors; 2.5% of 76,000 active; AID 1347043; also: nearly all actives have a fitted effect of over 65% in size
# Target sequence (P08659 whole entry, looked up): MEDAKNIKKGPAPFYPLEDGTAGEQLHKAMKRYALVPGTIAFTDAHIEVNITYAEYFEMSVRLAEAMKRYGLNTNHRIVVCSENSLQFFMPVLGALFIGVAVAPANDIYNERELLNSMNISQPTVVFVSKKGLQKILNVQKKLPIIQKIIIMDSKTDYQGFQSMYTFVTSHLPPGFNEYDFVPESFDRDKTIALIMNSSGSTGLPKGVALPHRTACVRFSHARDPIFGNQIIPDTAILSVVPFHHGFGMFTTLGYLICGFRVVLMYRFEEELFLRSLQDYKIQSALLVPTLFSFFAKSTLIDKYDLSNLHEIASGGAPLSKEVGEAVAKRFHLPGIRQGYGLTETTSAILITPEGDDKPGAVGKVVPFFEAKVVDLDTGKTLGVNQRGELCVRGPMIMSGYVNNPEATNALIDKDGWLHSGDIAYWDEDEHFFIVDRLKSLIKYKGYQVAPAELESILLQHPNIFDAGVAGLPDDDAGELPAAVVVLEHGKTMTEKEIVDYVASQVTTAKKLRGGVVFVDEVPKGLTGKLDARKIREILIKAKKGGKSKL
#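 Purified 10nM P. pyralis luciferase with 10uM D-luciferin and 10uM ATP in 50mM Tris acetate pH 7.5, 10mM Mg acetate, 0.01% Tween-20, 0.05% BSA. qHTS titration; luminescence read by CCD imager.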
# 3T3 cytotox: NIH 3T3 cell cytotoxicity. AID 1345082. NIH 3T3 viability, CellTiter-Glo ATP luminescence, 48-72 h. Potency, µM (doses to about 96.7 µM), without a hit: at the top dose activity change, negative = cytotoxicity, usual class: inhibitors. 4.3% of 94,000 active; also: nearly all actives have a fitted effect of over 55% in size
#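 NIH 3T3 cells at 400 cells/well received 23 nL of compound by pintool and were incubated 48 or 72 h at 37 °C. Viability was read as ATP-coupled CellTiter-Glo luminescence.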
# Active calls of the source: *; i = inactive; ? = inconclusive; / = no result given; ! = repeats disagree; [ ] = dose if it differs, or a comment. Unless noted, calls follow the shape of the dose curve; as a rule, active = well fitted curve in the direction sought with a large enough effect; inconclusive = small, poorly fitted or top-dose-only effect, or another doubt; inactive = no such curve, though single readings can be large; an effect the other way counts as inactive or inconclusive. % is scaled to controls: 0 for no effect and ±100 for the full control effect; potency is read from the fitted curve at half-maximal effect.
SMILES,HEK293 tox,hNpr1 antagonist,Luciferase inh,3T3 cytotox
CCCC(=O)N1Cc2ccccc2CC2(CCCN2Cc2ccncc2)C1 (centres undefined),-10%,/,/,-8%
CC(C)CC(=O)N1CCCN(Cc2ccc3c(c2)OCO3)c2ccccc21,?,0%,i,?
O=C(NC1CCCN(Cc2ccc(-c3cncnc3)cc2)C1)c1ccncc1 (centres undefined),?,/,/,-22%
CC(C)(C)CN1CCOC[C@H]1c1ncc(-c2ccc(Cl)s2)[nH]1,79µM*,-15%[70.6 µM],i,?
CC1Oc2ccc(NC(=O)c3cccs3)cc2CN(CCOc2ccccc2)C1=O (centres undefined),40µM*,-20%,i,?
CCC1=C(C(=O)OC)C(c2ccccc2)N2C(CC(=O)NCC3CCCO3)=CSC2=N1 (centres undefined),?,-17%,i,?
C=CCC(=O)N1CCCC1C(=O)Nc1ccc(-c2cccc(OC)c2)cc1 (centres undefined),?,-2%,25µM*,-6%
COc1cccc(NC(=O)c2ccc3c(c2)C(O)CCCCCN3C)c1 (centres undefined),?,-23%,35µM*,?
Cn1cncc1CNC(=O)c1nc(-c2cccc(N3CCOCC3)c2)cc2c1ccn2C,?,-13%[70.6 µM],i,50µM*
CN(Cc1cccc(C(F)(F)F)c1)C(=O)Nc1ccc(Cl)cc1,40µM*,-7%,i,20µM*
CCC(=O)N1Cc2ccccc2CC2(CCN(CC3CCNCC3)CC2)C1,-10%,/,/,5%
COc1ccc(-c2ccc(C(=O)NCc3ccccc3)cc2)nn1,-27%[172 µM],/,/,-22%[138 µM]
COc1ccccc1-n1c(=O)c(C(=O)N2CCN(C(=O)NC(C)C)CC2)nc2cccnc21,-4%,/,/,i
COc1cccc(C(=O)N2CCC3(CC2)Cc2ccccc2NC3=O)c1,45µM*,-2%,i,35µM*
Cc1cccc(NC(=O)c2cc3c(N4CCSCC4)nc(C)cn3n2)c1,40µM*,-5%,i,?
Cc1noc(C)c1-c1cc2cc(CN(C)C)oc2c(N2CCN(Cc3ccccc3)CC2)n1,50µM*,-3%,i,35µM*
COc1ccc(CN2C(=O)COC[C@@H]2[C@H](O)c2ccc(NC(=O)Cc3ccccc3)cc2)cc1,?,2%,i,?
COc1ccc(Nc2ccnc(N3CCC(C(=O)N4CCC(c5ccccc5)CC4)CC3)n2)cc1,13µM*,/,/,20µM*
Cc1ccc(CC2CCOC3(CCN(C(=O)c4cccs4)CC3)C2)cc1 (centres undefined),45µM*,?,i,?
CC(=O)NCCCC(=O)N1C2CCC1CN(c1ccc(C(F)(F)F)cc1)C2,-29%,/,/,?
O=C(NC1CCN(c2cc(-c3cccs3)[nH]n2)C1)c1ccccn1 (centres undefined),?,-10%,i,-15%
O=C(NC1CCCN(c2cc(-c3ccc(F)cc3)[nH]n2)C1)c1ccc(F)c(F)c1 (centres undefined),45µM*,-28%,i,?
COc1cccc(C(=O)N2CCC(N3C(=O)c4c(c(C)nn4-c4ccccc4)C3C(C)C)CC2)c1 (centres undefined),45µM*,/,/,35µM*
CCN(CC)C(=O)C(C)[C@@H]1CC[C@@]2(C)CC[C@H](NC(=O)c3ccccc3)[C@@H](C)[C@@H]2[C@H]1O (some centres undefined),-17%[172 µM],-25%[70.6 µM],i,-18%[138 µM]
COc1cccc(CNC(=O)c2cc(-c3cccc(C(F)(F)F)c3)c3nncn3n2)c1,?,/,/,-13%
SMILES,HEK293 tox,hNpr1 antagonist,Luciferase inh,3T3 cytotox
C=CCNC(=O)c1cnn2cc(C)ccc12,-6%[230 µM],0%[70.6 µM],?,-25%[174 µM]
COCCOC1CCOC2(CCN(C(=O)NCCc3ccccc3)CC2)C1 (centres undefined),?,-2%,?,4%
CCC(=O)Nc1ccc(OCC(=O)NCc2ccccc2OC(C)CC)cc1 (centres undefined),?,5%,i,-5%
O=C(NCCOc1ccccc1)c1cnc2n1CCN(Cc1ccc3[nH]ccc3c1)CC2,?,0%[70.6 µM],i,?
Clc1cccc(-c2ccc(CNc3ncncn3)o2)c1,32µM*,?,?,?
COc1ccc(C2(C(=O)NCc3cccc(Cl)c3)CCOCC2)cc1,-22%,/,/,-15%
COc1ccc(CN2Cc3[nH]cnc3C[C@H]2C(=O)NCc2ccc(C#N)cc2)c2ccccc12,?,-19%,i,79µM*
CCn1cc(CN2CCc3nc(N4CCN(C)CC4)[nH]c(=O)c3CC2)c2ccccc21,-4%,-1%,i,i
CCn1cc(S(=O)(=O)N2CCC(F)(c3nc(-c4ccncc4)no3)CC2)cn1,45µM*,/,/,?
COc1cccc(-c2ccc(NC(=O)C3CCCN3Cc3cnn(C)c3)cc2)c1 (centres undefined),45µM*,-1%,i,?
CC(C)N1CC[C@H](c2nc3ccc(C#N)cc3[nH]2)C1,-29%[230 µM],-13%[70.6 µM],40µM*,-11%[230 µM]
CNC(=O)c1cc(C)nc2onc(C3CCCN(C(=O)c4ccccc4C)C3)c12 (centres undefined),0%,/,/,-8%
O=C1N(CCCCOc2ccccc2)c2ccccc2NC12CCNCC2,20µM*,-17%,i,?
c1cn(-c2ccc(-c3nc(C4CCOC4)no3)cc2)cn1 (centres undefined),-4%,-1%,i,-20%
Cc1ccc(C2(O)CCN(C(=O)c3cccc(-c4ncc[nH]4)c3)CC2)nc1,-16%,1%,i,-17%
Cc1cn2nc(C(=O)NCc3ccc4c(c3)OCO4)cc2c(N2CCCC2)n1,-11%,15%,i,-23%
Cc1nc(-c2ccc(Cl)cc2)n(Cc2ccccc2F)c(=O)c1CCO,45µM*,3%,i,?
CCCN(CC1CC1)C(=O)c1coc(COc2ccc3sc(C)nc3c2)n1,40µM*,?,i,?
CNC(=O)c1cc(C2CC2)nc2c1c(C1CCN(C(=O)c3cccc(OC)c3)C1)nn2C (centres undefined),79µM*,/,/,?
CC1=NS(=O)(=O)N(Cc2ccccc2)C=C1C(=O)OCc1nc(-c2ccccc2C)no1,?,-8%,i,?
Cc1noc2c(NCc3ccncc3)cc(-c3ccc(Cl)cc3)nc12,?,-3%[70.6 µM],i,45µM*
Cc1ccc2nc([C@H]3CCN(Cc4ccc(C(F)(F)F)cc4)C3)[nH]c2c1,28µM*,?,i,35µM*
Cc1nc(-c2ccc(C(C)N3CCCCC3)cc2)c(C#N)cc1C(=O)O (centres undefined),?,6%,i,-1%
CC1(C)[C@H]2CC[C@@H](CNC(=O)c3ccc4ccccc4n3)[C@@H]1C2,?,0%[70.6 µM],i,89µM*
O=C1COc2ccc(-c3ccc(F)cc3)nc2CN1Cc1ccccc1F,100µM*,-22%[70.6 µM],i,?
O=C(Cn1ccn2nc(-c3ccccc3)c(CO)c2c1=O)Nc1cc(Cl)cc(Cl)c1,50µM*,0%,i,-24%
Cc1ccc(Nc2ccnc(N3CCC(NC(=O)Nc4ccc(Cl)cc4)CC3)n2)cc1,25µM*,/,/,22µM*
C=CCNC(=O)c1cccn2cncc12,-18%[230 µM],-2%[70.6 µM],i,-2%[174 µM]

# Screening data deposited in PubChem by National Center for Advancing Translational Sciences (NCATS).
